The antibiotic and cytotoxicity screens of Wong et al. (2023)
Out of some 39,000 compounds screened, about 3,300 (8.5%) were called active. This excerpt belongs to a sample that is enriched for actives.

Tested on: HepG2
Experiment: cytotoxicity call (relative viability < 0.9)
Conditions: 10 µM

| SMILES | cytotoxicity call |
| --- | --- |
| C[C@H](CO)N1C[C@H](C)[C@@H](CN(C)C(=O)Nc2cccc3ccccc23)Oc2ccc(NC(=O)Nc3ccc(C(F)(F)F)cc3)cc2C1=O | inactive |
| O=C(C[C@H]1CC[C@@H]2[C@H](COC[C@@H](O)CN2C(=O)Nc2ccc(Cl)cc2)O1)NC1Cc2ccccc2C1 | inactive |
| CCCN1C[C@H](C)[C@@H](OC)CN(C)C(=O)c2cc(NS(=O)(=O)c3cn(C)cn3)ccc2OC[C@H]1C | inactive |
| C[C@H](CO)N1C[C@H](C)[C@@H](CN(C)Cc2ccc(Cl)c(Cl)c2)OCCCC[C@H](C)Oc2ccc(N(C)C)cc2C1=O | inactive |
| COC(=O)c1c(C(=O)OC)c2n(c(=O)c1-c1ccccc1)[C@@H]1c3ccccc3O[C@@](CO)([C@@H]1CO)N2C | inactive |
| C[C@H](CO)N1C[C@H](C)[C@@H](CN(C)C(=O)NC2CCCCC2)OCCCC[C@H](C)Oc2ccc(NS(=O)(=O)c3cccs3)cc2C1=O | inactive |
| C[C@H](CO)N1C[C@H](C)[C@H](CN(C)CC2CCCCC2)OCCCC[C@H](C)Oc2ccc(NC(=O)Nc3ccc(F)cc3)cc2C1=O | active |
| COc1ccc(NC(=O)N(C)C[C@@H]2OCCCC[C@@H](C)Oc3ccc(NS(=O)(=O)c4ccc(C)cc4)cc3C(=O)N([C@H](C)CO)C[C@H]2C)cc1 | inactive |
| CCC(=O)OC1(C(=O)CCl)C(C)CC2C3CCC4=CC(=O)C=CC4(C)C3(F)C(O)CC21C (stereo not given) | inactive |
| CCc1nc2ccc(C(=O)Nc3ccc(OC)c(OC)c3)cn2c1N(CC)Cc1cccc(Br)c1 | inactive |
| C[C@@H]1CN([C@@H](C)CO)C(=O)c2cc(NC(=O)C3CC3)ccc2O[C@@H]1CN(C)S(=O)(=O)c1ccc(Cl)cc1 | inactive |
| CC(=O)OC1CCC2(C)C(CCC3(C)C2CCC24OC(=O)C5(CCC(C)C(C)C52)CCC34C)C1(C)C (stereo not given) | inactive |
| CO[C@@H]1CN(C)C(=O)c2cc(NS(=O)(=O)CC(F)(F)F)ccc2OC[C@@H](C)N(Cc2ccccn2)C[C@H]1C | inactive |
| CC(C)NC(=O)Nc1ccc2c(c1)C(=O)N([C@H](C)CO)C[C@H](C)[C@H](CN(C)C(=O)Nc1ccccc1)OCCCC[C@H](C)O2 | inactive |
| C[C@@H]1CN([C@H](C)CO)C(=O)c2cccc(NC(=O)C3CC3)c2O[C@@H]1CN(C)C(=O)Nc1ccc2c(c1)OCO2 | inactive |
| C[C@H](CO)N1C[C@H](C)[C@@H](CN(C)CC2CCCCC2)Oc2ccc(NC(=O)Nc3ccc(F)cc3)cc2C1=O | inactive |
| C=CCC[C@H](Cc1ccc(F)cc1)C(=O)OC[C@@H](NC(=O)[C@@H](CC=C)CC(=O)N(CCO)Cc1ccccc1)c1ccccc1 | inactive |
| COc1ccc2c3c([nH]c2c1)[C@@H](CO)N(CC1CCCCC1)C[C@]13CCN(CC1)C(=O)Nc1cccc(c1)F | inactive |
| Cc1noc(C)c1S(=O)(=O)Nc1ccc2c(c1)CC(=O)N([C@@H](C)CO)C[C@@H](C)[C@@H](CN(C)Cc1ccc3c(c1)OCO3)O2 | inactive |
| COCC(=O)Nc1ccc2c(c1)[C@@H]1C[C@@H](CC(=O)N3CCOCC3)O[C@@H](CO)[C@@H]1O2 | inactive |

| SMILES | cytotoxicity call |
| --- | --- |
| C[C@@H]1CN([C@H](C)CO)C(=O)c2cc(NC(=O)NC3CCCCC3)ccc2O[C@@H](C)CCCCO[C@H]1CN(C)S(=O)(=O)c1ccc(F)cc1 | inactive |
| C[C@H]1CCCCO[C@@H](CN(C)C(=O)Nc2cccc3ccccc23)[C@@H](C)CN([C@@H](C)CO)C(=O)c2cc(NS(=O)(=O)c3cn(C)cn3)ccc2O1 | active |
| COc1ccc(S(=O)(=O)Nc2ccc3c(c2)C(=O)N([C@H](C)CO)C[C@@H](C)[C@H](CN(C)C(=O)NC2CCCCC2)OCCCC[C@@H](C)O3)cc1 | inactive |
| C[C@@H]1CCCCO[C@@H](CN(C)S(=O)(=O)c2ccc(Cl)cc2)[C@@H](C)CN([C@@H](C)CO)C(=O)c2cc(NC(=O)C3CCCCC3)ccc2O1 | inactive |
| O=C(C1=C[C@@H](c2coc3ccccc3c2=O)C[C@@H](OCCCCO)O1)N1CCN(Cc2ccc3c(c2)OCO3)CC1 | inactive |
| C=CC1=C(C(=O)O)N2C(=O)C(NC(=O)C(=NOCC(=O)O)c3csc(N)n3)C2SC1 (stereo not given) | active |
| C[C@H](CO)N1C[C@H](C)[C@@H](CN(C)S(=O)(=O)c2cn(C)cn2)Oc2ccc(N(C)C)cc2CC1=O | inactive |
| C[C@@H]1CCCCO[C@H](CN(C)S(=O)(=O)c2ccc(Cl)cc2)[C@H](C)CN([C@H](C)CO)C(=O)c2cc(NC(=O)CCC(F)(F)F)ccc2O1 | active |
| C[C@@H]1CN([C@H](C)CO)C(=O)c2cc(NC(=O)Nc3ccc4c(c3)OCO4)ccc2O[C@@H](C)CCCCO[C@@H]1CN(C)S(=O)(=O)c1ccc(Cl)cc1 | inactive |
| C=CCNC1=C2C[C@H](C)C[C@H](OC)[C@@H](O)[C@H](C)/C=C(\C)[C@H](OC(N)=O)[C@H](OC)/C=C/C=C(\C)C(=O)NC(=CC1=O)C2=O | active |
| C[C@H](NC(=O)N(C)C[C@@H]1OCc2ccccc2-c2c(n(C)c3ccccc23)C(=O)N([C@@H](C)CO)C[C@H]1C)c1ccccc1 | inactive |
| CCCCC(CC)COC(=O)C=Cc1ccc(OC)cc1 (stereo not given) | inactive |
| CC1OC(OC2C(O)CC(OC3C(O)CC(OC4CCC5(C)C(CCC6C5CCC5(C)C(C7=CC(=O)OC7)CCC65O)C4)OC3C)OC2C)CC(O)C1O (stereo not given) | active |
| C[C@H](CO)N1C[C@H](C)[C@H](CN(C)S(C)(=O)=O)Oc2ccc(NS(=O)(=O)c3cccs3)cc2CC1=O | inactive |
| C[C@@H]1CN([C@@H](C)CO)S(=O)(=O)c2ccc(-c3cccc(C#N)c3)cc2O[C@H]1CN(C)C(=O)c1ccncc1 | inactive |
| CO[C@@H](CN(C)S(=O)(=O)c1ccc(C)cc1)[C@H](C)CN([C@H](C)CO)S(=O)(=O)c1cccc(Cl)c1 | inactive |
| COc1ccc(CN(C)C[C@H]2OCCCC[C@H](C)Oc3ccc(NC(=O)Nc4ccccc4)cc3C(=O)N([C@H](C)CO)C[C@H]2C)cc1 | inactive |
| CCOC(=O)c1c[nH][nH]c1=O | inactive |
| COC(=O)C[C@@H]1CC[C@H]2[C@@H](COC[C@@H](O)CN2S(=O)(=O)c2ccccc2C)O1 | inactive |
| C[C@@H]1CCCCO[C@@H](CN(C)Cc2ccc(Cl)c(Cl)c2)[C@H](C)CN([C@H](C)CO)C(=O)c2cc(NS(=O)(=O)c3ccccc3)ccc2O1 | active |

| SMILES | cytotoxicity call |
| --- | --- |
| C[C@@H]1CN([C@@H](C)CO)C(=O)c2cc(N(C)C)ccc2O[C@@H](C)CCCCO[C@H]1CN(C)Cc1ccc(C(=O)Nc2ccccc2N)cc1 | inactive |
| Nc1cc2[nH]cnc2c(O)n1 | inactive |
| C[C@@H]1CN([C@H](C)CO)C(=O)c2cc(NC(=O)Nc3ccc(F)cc3)ccc2O[C@H]1CN(C)Cc1ccc(Oc2ccccc2)cc1 | active |
| COCC(=O)N1C[C@H](C)[C@H](OC)CN(C)C(=O)c2cc(NC(=O)Nc3cccc(F)c3)ccc2OC[C@@H]1C | inactive |
| C[C@H]1CN([C@@H](C)CO)C(=O)c2cc(NC(=O)Nc3cccc4ccccc34)ccc2O[C@H]1CN(C)S(=O)(=O)c1ccccc1 | inactive |
| C[C@H](CO)N1C[C@H](C)[C@@H](CN(C)Cc2cccc(C(F)(F)F)c2)OCc2ccccc2-c2ccccc2C1=O | inactive |
| Cc1noc(C)c1S(=O)(=O)Nc1ccc2c(c1)C(=O)N([C@H](C)CO)C[C@H](C)[C@H](CN(C)S(C)(=O)=O)OCCCC[C@@H](C)O2 | inactive |
| C[C@@H]1CCCCO[C@@H](CN(C)C(=O)Nc2cccc3ccccc23)[C@H](C)CN([C@H](C)CO)C(=O)c2cc(NS(=O)(=O)c3cn(C)cn3)ccc2O1 | inactive |
| Cc1noc(C)c1S(=O)(=O)N(C)C[C@@H]1Oc2ccc(NS(=O)(=O)c3ccccc3)cc2C(=O)N([C@@H](C)CO)C[C@@H]1C | inactive |
| O=c1nc2[nH][nH]cc-2c(=O)[nH]1 | inactive |
| C[C@@H]1CN([C@H](C)CO)C(=O)Cc2cc(NC(=O)Cc3cn(C)c4ccccc34)ccc2O[C@@H]1CN(C)C(=O)Nc1ccc(C(F)(F)F)cc1 | inactive |
| CN(C)C(=O)C[C@H]1CC[C@H]2[C@@H](COC[C@H](O)CN2S(=O)(=O)c2ccccc2)O1 | inactive |
| C[C@H](CO)N1C[C@H](C)[C@H](CN(C)CC2CCCCC2)Oc2ccc(NC(=O)Nc3cccc4ccccc34)cc2CC1=O | inactive |
| CC(=O)O[C@@H]1[C@@H]2C[C@@H]([C@H]1OC(C)=O)[C@@H]1C(=O)N(C)C(=O)[C@@H]21 | active |
| COc1ccc(CN(C)C[C@H]2Oc3ccc(NC(=O)CCCCCC(=O)Nc4ccccc4N)cc3C(=O)N([C@H](C)CO)C[C@H]2C)cc1 | inactive |
| COc1ccc(S(=O)(=O)N(C)C[C@H]2Oc3c(cccc3N(C)C)C(=O)N([C@@H](C)CO)C[C@@H]2C)cc1 | inactive |
| C[C@H]1CN([C@@H](C)CO)C(=O)c2cc(NS(=O)(=O)c3cn(C)cn3)ccc2O[C@H]1CN(C)C(=O)Nc1ccc(F)cc1 | inactive |
| C=CCC[C@@H](Cc1ccc(F)cc1)C(=O)O[C@@H](CNC(=O)[C@H](CC=C)CC(=O)N(CCO)Cc1ccccc1)c1ccccc1 | active |
| COc1ccc(NC(=O)Nc2ccc3c(c2)CC(=O)N([C@@H](C)CO)C[C@@H](C)[C@@H](CN(C)Cc2ccc(-c4ccccc4)cc2)O3)cc1 | active |
| C[C@@H]1CN([C@@H](C)CO)C(=O)c2cc(NC(=O)Nc3ccc(C(F)(F)F)cc3)ccc2O[C@@H](C)CCCCO[C@H]1CN(C)S(=O)(=O)c1cn(C)cn1 | inactive |
